# In PubChem BioAssay (Tox21):
# Records with an inconclusive call do not appear. A call without a number means that no potency is given here. Activity calls are given as the source filed them. Unless noted, calls follow the shape of the full dose curve.
# Experiment: qHTS assay for small molecule agonists of the antioxidant response element (ARE) signaling pathway (AID 743202; active = well fitted activation curve with a large enough effect in the signal ratio in the repeat runs, not every such curve was filed as active; the % refers to the signal ratio)
# Conditions: HepG2 ARE-bla reporter, beta-lactamase FRET, 16 h; series mostly up to 73.3 µM
# Procedure, shortened: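 Following a 16 h, 37 C exposure of reporter HepG2 cells (ARE-driven beta-lactamase, 2,000 cells/well) to compounds, FRET substrate was applied for 2 h at room temperature and fluorescence intensity recorded.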
row,Structure (SMILES),Potency
1,c1ccc([C@H]2CN3CCSC3=N2)cc1,inactive
2,NS(=O)(=O)c1ccccc1Cl,inactive
3,O=C1NC(=O)[C@@]2(CCOc3ccc(F)cc32)N1,inactive
4,CCC=O,inactive
5,OC1CCCCC1c1ccccc1 (stereo unspecified),inactive
6,NC(CSCC(=O)O)C(=O)O (stereo unspecified),inactive
7,O=C(O)Cc1ccc(CCNS(=O)(=O)c2ccc(Cl)cc2)cc1,inactive
8,O=C(O)CCCl,inactive
9,CCC(=O)OC(C)c1ccccc1 (stereo unspecified),inactive
10,OCCCC1CCCCC1,inactive
11,Nc1c[n+](N2CCOCC2)no1,inactive
12,O=C(O)COc1nn(Cc2ccccc2)c2ccccc12,inactive
13,O=C[C@H](O)[C@@H](O)[C@H](O)[C@H](O)CO,inactive
14,C[N+](C)(C)CCCCCC[N+](C)(C)C,inactive

# Experiment: qHTS assay for small molecule agonists of the antioxidant response element (ARE) signaling pathway - cell viability counter screen (AID 743203); also: nearly all actives have a fitted effect of over 55% in size
# Conditions: ARE-bla HepG2 viability, CellTiter-Glo luminescence, 16 h; series mostly up to 73.3 µM
# Procedure, shortened: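 Cytotoxicity was tested in parallel with the ARE reporter screen. ARE-bla HepG2 cells were exposed to compounds for 16 hrs, and viability was taken from CellTiter-Glo luminescence.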
row,Structure (SMILES),Potency
1,CN1CCC(=C2c3ccccc3CC(=O)c3sccc32)CC1,inactive
2,O=c1cc(-c2ccccc2)oc2ccccc12,inactive
3,OC(CCN1CCCCC1)(c1ccccc1)C1CC2C=CC1C2 (stereo unspecified),inactive
4,N#Cc1ccc(C2CCCc3cncn32)cc1 (stereo unspecified),inactive
5,COCCCOCCCOC,inactive
6,c1ccc([C@H]2CN3CCSC3=N2)cc1,inactive
7,Oc1ccc(C2CNCCc3c2cc(O)c(O)c3Cl)cc1 (stereo unspecified),inactive
8,NS(=O)(=O)c1ccccc1Cl,inactive
9,O=C1NC(=O)[C@@]2(CCOc3ccc(F)cc32)N1,inactive
10,CCC=O,inactive
11,OC1CCCCC1c1ccccc1 (stereo unspecified),inactive
12,CC/C=C\CC/C=C/CO,inactive
13,O=[N+]([O-])c1ccc(F)cc1F,inactive
14,C/C=C(\C)C#N,inactive
15,C1OCOCO1,inactive
16,O=C(O)Cc1ccc(CCNS(=O)(=O)c2ccc(Cl)cc2)cc1,inactive
17,O=C(O)CNC(=O)c1ccc([N+](=O)[O-])cc1,inactive

row,Structure (SMILES),Potency
1,O=C(O)CCCl,inactive
2,CCCN1CCCC[C@H]1C(=O)Nc1c(C)cccc1C,inactive
3,CCC(=O)OC(C)c1ccccc1 (stereo unspecified),inactive
4,CC(C)(C)c1nnc(NS(=O)(=O)c2ccccc2)s1,inactive
5,N[C@H]1CN(c2c(F)cc3c(=O)c(C(=O)O)cn(C4C[C@H]4F)c3c2Cl)CC12CC2 (stereo partly specified),inactive
6,C=CCCCCCCCCC=O,inactive
7,OCCCC1CCCCC1,inactive
8,Nc1c[n+](N2CCOCC2)no1,inactive
9,O=C(O)COc1nn(Cc2ccccc2)c2ccccc12,inactive
10,CC(C)CCCC(C)N (stereo unspecified),inactive
11,Cc1ccc(C#N)cc1,inactive
12,N=C(N)c1ccc2cc(OC(=O)c3ccc(N=C(N)N)cc3)ccc2c1,inactive
13,CCCCC/C=C\CCC=O,inactive
14,O=C[C@H](O)[C@@H](O)[C@H](O)[C@H](O)CO,inactive
15,C[N+](C)(C)CCCCCC[N+](C)(C)C,inactive
16,CCCCOCCOCCOCCCC,inactive
17,CCCCCSCCCCC,inactive

# Experiment: qHTS assay for small molecule activators of the heat shock response signaling pathway - cell viability counter screen (AID 743209; active = well fitted cell-killing curve with a large enough effect in the repeat runs; also: nearly all actives have a fitted effect of over 50% in size)
# Conditions: HSE-bla HeLa viability, CellTiter-Glo luminescence, 5 h; series mostly up to 62.6 µM
# Procedure, shortened: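 Cytotoxicity counter screen run in parallel with the HSE beta-lactamase reporter, using the same wells. HeLa HSE-bla cells received compound for 5 h at 37 C; ATP-based CellTiter-Glo luminescence was measured after 30 min at room temperature.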
row,Structure (SMILES),outcome
1,CN1CCC(=C2c3ccccc3CC(=O)c3sccc32)CC1,inactive
2,O=c1cc(-c2ccccc2)oc2ccccc12,inactive
3,OC(CCN1CCCCC1)(c1ccccc1)C1CC2C=CC1C2 (stereo unspecified),inactive
4,N#Cc1ccc(C2CCCc3cncn32)cc1 (stereo unspecified),inactive
5,COCCCOCCCOC,inactive
6,c1ccc([C@H]2CN3CCSC3=N2)cc1,inactive
7,NS(=O)(=O)c1ccccc1Cl,inactive
8,O=C1NC(=O)[C@@]2(CCOc3ccc(F)cc32)N1,inactive
9,CCC=O,inactive
10,OC1CCCCC1c1ccccc1 (stereo unspecified),inactive
11,CC/C=C\CC/C=C/CO,inactive
12,O=[N+]([O-])c1ccc(F)cc1F,inactive
13,C/C=C(\C)C#N,inactive
14,C1OCOCO1,inactive
15,NC(CSCC(=O)O)C(=O)O (stereo unspecified),inactive
16,O=C(O)CNC(=O)c1ccc([N+](=O)[O-])cc1,inactive

row,Structure (SMILES),outcome
1,O=C(O)CCCl,inactive
2,CCCN1CCCC[C@H]1C(=O)Nc1c(C)cccc1C,inactive
3,CCC(=O)OC(C)c1ccccc1 (stereo unspecified),inactive
4,CC(C)(C)c1nnc(NS(=O)(=O)c2ccccc2)s1,inactive
5,N[C@H]1CN(c2c(F)cc3c(=O)c(C(=O)O)cn(C4C[C@H]4F)c3c2Cl)CC12CC2 (stereo partly specified),inactive
6,C=CCCCCCCCCC=O,inactive
7,OCCCC1CCCCC1,inactive
8,Nc1c[n+](N2CCOCC2)no1,inactive
9,O=C(O)COc1nn(Cc2ccccc2)c2ccccc12,inactive
10,CC(C)CCCC(C)N (stereo unspecified),inactive
11,Cc1ccc(C#N)cc1,inactive
12,N=C(N)c1ccc2cc(OC(=O)c3ccc(N=C(N)N)cc3)ccc2c1,inactive
13,CCCCC/C=C\CCC=O,inactive
14,CCCCOCCOCCOCCCC,inactive
15,CCCCCSCCCCC,inactive

# Experiment: qHTS assay for small molecule activators of the heat shock response signaling pathway (AID 743210; active = well fitted activation curve with a large enough effect in the signal ratio in the repeat runs, with a control signal flat, not every such curve was filed as active; the % refers to the signal ratio)
# Conditions: HeLa HSE-bla reporter, beta-lactamase ratio, 5 h; series mostly up to 62.6 µM
# Procedure, shortened: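 Heat shock element–beta-lactamase HeLa reporter cells; qHTS with compounds for 5 h at 37 C; detection by FRET substrate fluorescence after 2.5 h at RT.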
row,Structure (SMILES),outcome
1,CN1CCC(=C2c3ccccc3CC(=O)c3sccc32)CC1,inactive
2,O=c1cc(-c2ccccc2)oc2ccccc12,inactive
3,OC(CCN1CCCCC1)(c1ccccc1)C1CC2C=CC1C2 (stereo unspecified),inactive
4,N#Cc1ccc(C2CCCc3cncn32)cc1 (stereo unspecified),inactive
5,COCCCOCCCOC,inactive
6,c1ccc([C@H]2CN3CCSC3=N2)cc1,inactive
7,Oc1ccc(C2CNCCc3c2cc(O)c(O)c3Cl)cc1 (stereo unspecified),inactive
8,NS(=O)(=O)c1ccccc1Cl,inactive
9,OC1CCCCC1c1ccccc1 (stereo unspecified),inactive
10,O=[N+]([O-])c1ccc(F)cc1F,inactive
11,C/C=C(\C)C#N,inactive
12,C1OCOCO1,inactive
13,NC(CSCC(=O)O)C(=O)O (stereo unspecified),inactive
14,O=C(O)Cc1ccc(CCNS(=O)(=O)c2ccc(Cl)cc2)cc1,inactive
15,O=C(O)CNC(=O)c1ccc([N+](=O)[O-])cc1,inactive
16,O=C(O)CCCl,inactive

row,Structure (SMILES),outcome
1,CCCN1CCCC[C@H]1C(=O)Nc1c(C)cccc1C,inactive
2,CCC(=O)OC(C)c1ccccc1 (stereo unspecified),inactive
3,CC(C)(C)c1nnc(NS(=O)(=O)c2ccccc2)s1,inactive
4,N[C@H]1CN(c2c(F)cc3c(=O)c(C(=O)O)cn(C4C[C@H]4F)c3c2Cl)CC12CC2 (stereo partly specified),inactive
5,C=CCCCCCCCCC=O,inactive
6,OCCCC1CCCCC1,inactive
7,Nc1c[n+](N2CCOCC2)no1,inactive
8,O=C(O)COc1nn(Cc2ccccc2)c2ccccc12,inactive
9,CC(C)CCCC(C)N (stereo unspecified),inactive
10,Cc1ccc(C#N)cc1,inactive
11,N=C(N)c1ccc2cc(OC(=O)c3ccc(N=C(N)N)cc3)ccc2c1,inactive
12,CCCCC/C=C\CCC=O,inactive
13,O=C[C@H](O)[C@@H](O)[C@H](O)[C@H](O)CO,inactive
14,C[N+](C)(C)CCCCCC[N+](C)(C)C,inactive
15,CCCCOCCOCCOCCCC,inactive
16,CCCCCSCCCCC,inactive
